Reference: PubChem BioAssay (Tox21)
Results filed as inconclusive are left out. Values without a mark were called inactive. The call rests on the fitted dose curve; in most records, active means well fitted cell-killing curve with a large enough effect in the repeat runs (not every such curve was filed as active); inconclusive means weak or mixed curves, or effect the other way; inactive means no such curve, though single readings can be large or run the other way.

experiment: qHTS assay to identify small molecule antagonists of the farnesoid-X-receptor (FXR) signaling pathway - cell viability counter screen (AID 743221); details: FXR-bla HEK293T viability, CellTiter-Glo luminescence, 16 h; series mostly up to 62.6 µM; activity change, negative = cytotoxicity: at the top concentration; further: nearly all actives have a fitted effect of over 50% in size
From the text: National Center for Advancing Translational Sciences [NCATS]
NIH Chemical Genomics Center [NCGC]
U.S. Environmental Protection Agency [EPA]
National Institutes of Environmental Health Sciences [NIEHS]
National Toxicology Program [NTP]
U.S. Food and Drug Administration [FDA]
The farnesoid-X-receptor (FXR), a nuclear hormone receptor, is highly expressed in liver, intestine, kidney and adrenal cortex. Natural ligands of FXR are the bile acids (Cholic acid, Chenodeoxy cholic acid etc). FXR is an important regulator of diverse metabolic pathways, including the bile acid homeostasis, lipid and glucose metabolisms. FXR regulates the expression of target genes by binding either as a monomer or as a heterodimer with the retinoid X receptor (RXR). Numerous studies have reported that FXR exerts protective function during cholestasis, diabetes, liver regeneration, and cancer. To identify compounds that inhibit FXR signaling, GeneBLAzer FXR-UAS-bla HEK 293T cell line (Invitrogen, Carlsbad, CA) containing a beta-lactamase reporter gene under the control of a UAS response element was used to screen the Tox21 10K compound library. The cytotoxicity of the Tox21 compound library against the FXR-bla cell line was tested in parallel by measuring the cell viability using CellTiter-Glo assay in the same wells.
Tox21 Assay Protocol Summary:
FXR-bla cells were dispensed at 5000 cells/5uL/well in 1536-well black wall/clear bottom plates using a Multidrop Combi (Thermo Fisher Scientific, Waltham, MA) dispenser. After the assay plates were incubated at 37 C and 5% CO2 for 5 h, 23 nL of compounds dissolved in DMSO, positive controls or DMSO only was transferred to the assay plate by a Pintool station (Kalypsys, San Diego, CA), followed by addition of 1 uL Chenodeoxycholic acid (50 uM, final concentration in the wells). The assay plates were incubated at 37C for 16 h. After 1 uL of LiveBLAzerTM B/G FRET substrate was added using a Bioraptr Flying Reagent Dispenser (FRD) workstation (Beckman Coulter, Indianapolis, IN), the plates were incubated at room temperature for 2 h, and fluorescence intensity was measured by an Envision plate reader (PerkinElmer, Shelton, CT). For cell viability readout that measures cytotoxicity, 4uL/well of CellTiter-Glo reagent was added into the assay plates using a Bioraptr FRD. After 30 min incubation at room temperature, the luminescence intensity in the plates was measured using a ViewLux plate reader (PerkinElmer).
On the % scale 0 is the no-effect control and ±100 the full control effect.

SMILES	activity change, negative = cytotoxicity
C=CC(=O)OCCOC(=O)CCC(=O)O	13.6%
CCN(CCO)CCCC(C)Nc1ccnc2cc(Cl)ccc12 (stereo not given)	10.2% [at 5.95 µM]
O=C(O)C(c1ccc(Cl)cc1)c1ccc(Cl)cc1	0.0543%
CC(C)CCCCCCOC(=O)c1ccc(C(=O)OCCCCCCC(C)C)c(C(=O)OCCCCCCC(C)C)c1	5.33%
CCOC(=O)C1=C(C)NC(C)=C(C(=O)OC)C1c1cccc([N+](=O)[O-])c1 (stereo not given)	-1.06%
c1ccc(CNCc2ccccc2)cc1	-0.711%
Cn1sccc1=O	-7.83%
N#Cc1c(F)cccc1F	2.3%
CCCCCCCCCCCCC(=O)O	-18.7% [at 81.1 µM]
Cc1cccc(OCCOc2cccc(C)c2)c1	12% [at 81.1 µM]
C[Si](C)O[Si](C)(C)O[Si](C)(C)O[Si](C)C	10.6%
C#CCOC(=O)[C@@H](C)Oc1ccc(Oc2ncc(Cl)cc2F)cc1	-2.38%
CC(=O)NCCCS(=O)(=O)O	-6.6% [at 29.1 µM]
Cc1cc(C)c(S(=O)(=O)O)cc1N=Nc1cc(S(=O)(=O)O)c2ccccc2c1O	2.22%
NCCCOCCOCCOCCCN	-21.6%
c1ccc(-c2nc[nH]c2-c2ccccc2)cc1	8.26%
CC(=O)N(CC(=O)N(C)C)c1ccccc1	-8.65%
CCOC(=O)CC(C)C	18.8%
CCCCCCCCCCCCCCC1CO1 (stereo not given)	-2.6%
C=Cc1c(C)c2cc3[nH]c(cc4nc(cc5nc(cc1[nH]2)C(C)=C5CCC(=O)O)C(CCC(=O)O)=C4C)c(C)c3C=C	-20.2%

SMILES	activity change, negative = cytotoxicity
Nc1cnn([C@@H]2O[C@H](CO)[C@@H](O)[C@H]2O)c(=O)n1	-0.176%
O=C1[C@H](CC[C@H](O)c2ccc(F)cc2)[C@@H](c2ccc(O)cc2)N1c1ccc(F)cc1	-7.07%
CC(C(=O)O)c1ccc(-c2ccccc2)c(F)c1 (stereo not given)	4.88%
O=C(O)/C=C/c1cnc[nH]1	8.37%
CCCCCOC(=O)c1ccc(O)cc1	-0.935% [at 81.1 µM]
CN(C)C/C=C(/c1ccc(Br)cc1)c1cccnc1	0.745%
Cc1ccc(C)o1	5.05% [at 81.1 µM]
OC(CCN1CCCCC1)(c1ccccc1)C1CCCCC1 (stereo not given)	-6.78%
CCCCCCCCCC=O	-4.83%
CC1CCc2cc(F)cc3c(=O)c(C(=O)O)cn1c23 (stereo not given)	0%
SC1CCCC1	-9.34%
CCN(CC)CCNC(C(=O)OCCC(C)C)c1ccccc1 (stereo not given)	-0.501%
NC(=S)N/N=C/c1cccnc1	-0.597%
CCCC(=O)OCC	2.85%
CCCCCCCCCCCCCCCBr	-6.24%
C1CCC2OC2C1 (stereo not given)	0.616% [at 81.1 µM]
CC(=O)N(O)CCCCCNC(=O)CCC(=O)N(O)CCCCCNC(=O)CCC(=O)N(O)CCCCCN	11.2%
CCCCOCCOCCOCCOCCO	-21.6%
CC1=CCC(C(C)C)C=C1 (stereo not given)	-0.306%
CC(C)NCC(O)c1cc(O)cc(O)c1 (stereo not given)	3.14%
